Source: the supplement of paper PMC9844399
Where a name gives a salt, the structure may show the parent alone.

The molecules below were run on HeLa (assay: nuclear count per well, robust Z-score vs DMSO; higher = more cells (less toxicity)). Conditions: 10 µM; 6 h.
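Also: Hoechst-stained nuclei counted by automated confocal imaging of four fields per well in 384-well plates, with the robust Z-score based on the per-plate DMSO median and robust SD.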

Structure (SMILES)	nuclear count per well
Nc1ccc2c3c(cccc13)C(=O)NC2=O [4-Amino-1,8-naphthalimide]	1.52
NS(=O)(=O)c1cc(C2(O)NC(=O)c3ccccc32)ccc1Cl (centres undefined) [Chlorthalidone]	1.13
CN(C)C[C@H](O)Cn1c2ccc(Br)cc2c2cc(Br)ccc21 (racemic) [Wiskostatin]	-0.063
CC12CC3CC(C)(C1)CC(N)(C3)C2	-0.93
COc1cc2nc(N(C)CCCNC(=O)C3CCCO3)nc(N)c2cc1OC (centres undefined) [Alfuzosin]	0.548
Cc1cccc(C)c1OCC(C)N (centres undefined)	0.0147
CCC(C)SSc1ncc[nH]1 (centres undefined)	-0.451
CC(c1cc2ccccc2s1)N(O)C(N)=O (centres undefined) [Zileuton]	0.0856
CCOC(=O)C1=C(COCCN)NC(C)=C(C(=O)OC)C1c1ccccc1Cl (centres undefined) [Amlodipine]	-0.153
CC(=O)CCCCn1c(=O)c2c(ncn2C)n(C)c1=O [Pentoxifylline]	0.675
CNC(=O)c1ccccc1Oc1nc(Nc2cc(OC)c(OC)c(OC)c2)ncc1Br	-2.32
CCN(CC)C(=O)/C(C#N)=C/c1cc(O)c(O)c([N+](=O)[O-])c1 [Entacapone]	0.686
CN[C@@H]1[C@H](O[C@H]2[C@H](O[C@H]3[C@H](O)[C@@H](O)[C@H](N=C(N)N)[C@@H](O)[C@@H]3N=C(N)N)O[C@@H](C)[C@]2(O)C=O)O[C@@H](CO)[C@H](O)[C@H]1O [Streptomycin Sulfate]	0.805
O=C(O)C(S)=Cc1c[nH]c2ccc(F)cc12	-0.292
CCCCC(=O)N(Cc1ccc(-c2ccccc2-c2nnn[nH]2)cc1)[C@H](C(=O)O)C(C)C [Valsartan]	2.15
CCCc1nc(C(C)(C)O)c(C(=O)O)n1Cc1ccc(-c2ccccc2-c2nnn[nH]2)cc1 [Olmesartan]	0.195
CC(C(=O)O)c1cccc(Oc2ccccc2)c1 (centres undefined) [Fenoprofen Calcium]	0.0036

Structure (SMILES)	nuclear count per well
COC(=O)[C@@H]1CC2=CC(=O)CC[C@]2(C)[C@@]23O[C@@H]2C[C@@]2(C)[C@@H](CC[C@@]24CCC(=O)O4)[C@H]13 [Eplerenone]	0.279
CS(=O)(=O)CCNCc1ccc(-c2ccc3ncnc(Nc4ccc(OCc5cccc(F)c5)c(Cl)c4)c3c2)o1 [Lapatinib Ditosylate]	0.113
Oc1ccc(/C=C/c2cc(O)cc(O)c2)cc1 [Resveratrol]	0.108
CC(C)Nc1cccnc1N1CCN(C(=O)c2cc3cc(NS(C)(=O)=O)ccc3[nH]2)CC1 [Delavirdine Mesylate]	-0.582
C[C@]12C=CC(=O)C=C1CC[C@@H]1[C@@H]2C(=O)C[C@@]2(C)[C@H]1CC[C@]2(O)C(=O)CO [Prednisone]	-0.276
C[C@]12C=CC(=O)N[C@@H]1CC[C@@H]1[C@@H]2CC[C@]2(C)[C@@H](C(=O)Nc3cc(C(F)(F)F)ccc3C(F)(F)F)CC[C@@H]12 [Dutasteride]	0.968
COc1cc(-c2ccc(=O)[nH]n2)ccc1OC(F)F [Zardaverine]	0.171
CC(=O)N[C@@H](CSC/C=C(\C)CC/C=C(\C)CC/C=C(\C)CCC=C(C)C)C(=O)O [N-acetyl-S-geranylgeranyl-L-Cysteine]	0.781
O=c1ncccn1[C@@H]1O[C@H](CO)[C@@H](O)[C@H]1O [Zebularine]	1.77
O=C(CCCCCCC(=O)Nc1ccccc1)NO [Vorinostat]	-0.818
NCCc1ccc(O)c(O)c1	0.526
CCCCC1=NC2(CCCC2)C(=O)N1Cc1ccc(-c2ccccc2-c2nnn[nH]2)cc1 [Irbesartan]	0.55
CC/C=C\C/C=C\C/C=C\C/C=C\C/C=C\CCCCCC(=O)O [Docosapentaenoic acid]	0.0369
CC(=O)N(O)CCCCCNC(=O)CCC(=O)N(O)CCCCCNC(=O)CCC(=O)N(O)CCCCCN [Deferoxamine Mesylate]	0.635
CC(=O)OCC(CCn1cnc2cnc(N)nc21)COC(C)=O [Famciclovir]	-1.28
COc1c(C)c2c(c(O)c1C/C=C(\C)CCC(=O)OCCN1CCOCC1)C(=O)OC2 [Mycophenolate Mofetil]	-0.0821
CC[C@]1(O)C[C@H]2CN(CCc3c([nH]c4ccccc34)[C@@](C(=O)OC)(c3cc4c(cc3OC)N(C=O)[C@H]3[C@@](O)(C(=O)OC)[C@H](OC(C)=O)[C@]5(CC)C=CCN6CC[C@]43[C@@H]65)C2)C1 [Vincristine Sulfate]	-3.14
